# Results: PubChem BioAssay (EPA / NIEHS)
# Where “and” joins values, the source holds several entries; their conditions need not be identical. Equal entries are not always repeated. Records with an inconclusive call do not appear. Calls of active or inactive are those of the source. Rule for the calls, unless noted: active = hit-call score of the fitted dose curve at least 0.9, where 1 is the maximum; inactive = score below 0.9.
# Tests used:
# [1] = read-out: E-selectin (Homo sapiens) (UniProt P16581); assay: BSK_SAg_Eselectin: BioMAP Diversity Plus: SAg Assay for Eselectin Biomarker Activity (AID 2283091); conditions: primary human HUVEC with PBMC; actives raise or lower the signal
# In short: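 Co-culture: HUVEC + PBMC. Dose compound; 24 h. ELISA for E-selectin. Bidirectional fit vs DMSO.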
# [2] = read-out: Monokine induced gamma interferon (MIG), CXCL9 (gene 4283); assay: BSK_SAg_MIG: BioMAP Diversity Plus: SAg Assay for Monokine induced gamma interferon (MIG) Biomarker Activity (AID 2283092); conditions: primary human HUVEC with PBMC; actives raise or lower the signal
# In short: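 Values reflect bidirectional fitting of ELISA-measured MIG against DMSO vehicle, taken 24 h after dosing of a co-culture of human umbilical vein endothelial cells and peripheral blood mononuclear cells.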
# [3] = BSK_SAg_PBMCCytotoxicity: PBMC Cytotoxicity Assessment in the BioMAP Diversity Plus: SAg Assay (AID 2283093); conditions: primary human HUVEC with PBMC;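 note: fitted both ways against DMSO so a hit may be loss or gain of signal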;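 for AC50: PBMC superantigen activated with SEB plus TSST-1 one hour after compound addition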
# In short: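 PBMC viability by Alamar Blue reduction, fluorescence read at 546/580 nm after 6 h dye exposure. Cells were dosed 1 h before SEB plus TSST-1 activation (20 ng/mL final each), then held 90 h; endothelial/PBMC human co-culture.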
# [4] = read-out: Interleukin-8 (IL8), CXCL8 (gene 3576); assay: BSK_SAg_IL8: BioMAP Diversity Plus: SAg Assay for Interleukin-8 (IL8) Biomarker Activity (AID 2283094); conditions: primary human HUVEC with PBMC; actives raise or lower the signal
# In short: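 Chemicals were dosed onto a human endothelial–PBMC co-culture, and IL-8 was quantified by ELISA after 24 h. Both increases and decreases were fitted relative to DMSO.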
# [5] = BSK_SAg_Proliferation: Cell Proliferation Assessment in the BioMAP Diversity Plus: SAg Assay (AID 2283095); conditions: primary human HUVEC with PBMC;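 note: relative cell number as total protein by SRB absorbance in sub-confluent culture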
# In short: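 Absorbance of sulforhodamine B at 560 nm reports total protein in a human vascular endothelial/PBMC co-culture after 96 h chemical exposure. Gain or loss of signal is fitted in both directions against DMSO.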
# [6] = BSK_SAg_SRB: Viability Assessment in the BioMAP Diversity Plus: SAg Assay (AID 2283096); conditions: primary human HUVEC with PBMC;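 note: cells read one day after compound addition; hits may be either gain or loss of signal compared with DMSO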
# In short: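 Compounds were added to a human vascular co-culture of umbilical vein endothelium and PBMC. After 24 h, parallel cultures were fixed with 10% TCA, stained with 0.1% sulforhodamine B and read at 560 nm. Gain or loss of signal was fitted relative to DMSO.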
# [7] = biological target: human Ephrin type-A Receptor 1 (EphA1), EPHA1 (gene 2041) (UniProt P21709); assay: NVS_ENZ_hEphA1: NovaScreen (NVS) Enzymatic Assay for human Ephrin type-A Receptor 1 (EphA1) (AID 2283158; active = hit-call score of the fitted dose curve at least 0.9, where 1 is the maximum;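 note: activity is signal loss versus DMSO meaning EphA1 kinase inhibition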)
# In short: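 Chemicals first tested in duplicate at 25 uM against recombinant EphA1 with a fluorescent substrate; those passing threshold went to singleton dose-response topping at 50 uM. Activity read 1 h later as mobility-shift fluorescence, loss of signal relative to DMSO.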
# [8] = biological target: human Matrix Metalloproteinase-9 (MMP9), MMP9 (gene 4318) (UniProt P14780); assay: NVS_ENZ_hMMP9: NovaScreen (NVS) Enzymatic Assay for human Matrix Metalloproteinase-9 (MMP9) (AID 2283190; active = hit-call score of the fitted dose curve at least 0.9, where 1 is the maximum;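 note: cell-free recombinant MMP9 protease activity read by fluorescent substrate signal; active means inhibition seen as loss of fluorescence signal versus DMSO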)
# In short: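 Screening concentration 25 uM, duplicate wells, then dose series for confirmation. Cell-free enzymatic reaction measured by fluorescence intensity 1 h post-dosing; decreased signal versus DMSO taken as activity.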
# [9] = biological target: human CYP2D6, CYP2D6 (gene 1565) (UniProt P10635); assay: NVS_ADME_hCYP2D6: NovaScreen (NVS) CYP450-related Enzyme Activity (ADME) Assay for human CYP2D6 (AID 2283107; active = hit-call score of the fitted dose curve at least 0.9, where 1 is the maximum)
# In short: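 Insect-cell recombinant enzyme + fluorogenic substrate, cell-free; 1 h incubation; fluorescence intensity readout. Acetonitrile = neg. ctrl/baseline. Single-point 10 uM, duplicate; follow-up concentration series.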
# [10] = biological target: Cytochrome P450 2C19 (Homo sapiens) (UniProt P33261); assay: NVS_ADME_hCYP2C19: NovaScreen (NVS) CYP450-related Enzyme Activity (ADME) Assay for human CYP2C19 (AID 2283113; active = hit-call score of the fitted dose curve at least 0.9, where 1 is the maximum;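 note: potency for inhibition seen as loss of fluorescent signal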)
# In short: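 Fluorescence intensity was measured 1 hour after chemicals were added to insect-cell-derived recombinant CYP2C19 with fluorogenic substrate. Decreased signal versus acetonitrile control was taken as reduced enzyme activity; initial testing used 10 uM in duplicate.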
# [11] = biological target: human CYP1A1, CYP1A1 (gene 1543) (UniProt P04798); assay: NVS_ADME_hCYP1A1: NovaScreen (NVS) CYP450-related Enzyme Activity (ADME) Assay for human CYP1A1 (AID 2283100; active = hit-call score of the fitted dose curve at least 0.9, where 1 is the maximum)
# In short: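 Recombinant hCYP1A1 + fluorogenic substrate, cell-free; 1 h; fluorescence read. Single-point 10 uM (duplicate) → concentration series, max 20 uM. Acetonitrile negative control.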
# [12] = biological target: rat CYP2A1, Cyp2a1 (gene 24894) (UniProt P11711); assay: NVS_ADME_rCYP2A1: NovaScreen (NVS) CYP450-related Enzyme Activity (ADME) Assay for rat CYP2A1 (AID 2283114)
# In short: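 Cell-free fluorescence enzyme-activity read on recombinant rat CYP2A1, taken 0.75 h post-dosing. Compounds were screened in duplicate at 10 uM, then hits tested in concentration series (max 20 uM); inhibition scored relative to acetonitrile baseline.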
# [13] = biological target: rat CYP2C13, Cyp2c13 (gene 171521) (UniProt P20814); assay: NVS_ADME_rCYP2C13: NovaScreen (NVS) CYP450-related Enzyme Activity (ADME) Assay for rat CYP2C13 (AID 2283121; active = hit-call score of the fitted dose curve at least 0.9, where 1 is the maximum)
# In short: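 Inhibition is read as decreased fluorescent product formation, referenced to acetonitrile vehicle. Cell-free recombinant rat Cyp2c13 reaction ran 0.75 hour; compounds first at 10 uM in duplicate, then concentration series for actives.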
# [14] = biological target: human Dual Specificity Protein Phosphatase 3 (DUSP3), DUSP3 (gene 1845) (UniProt P51452); assay: NVS_ENZ_hDUSP3: NovaScreen (NVS) Enzymatic Assay for human Dual Specificity Protein Phosphatase 3 (DUSP3) (AID 2283152; active = hit-call score of the fitted dose curve at least 0.9, where 1 is the maximum;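 note: phosphatase activity of recombinant human DUSP3 on a fluorogenic substrate without cells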)
# In short: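 Cell-free fluorescence-intensity enzyme activity assay with recombinant protein and substrate; loss of signal fitted relative to DMSO baseline. Primary screen in duplicate at 25 uM, actives then run in concentration series; measured 0 h after dosing.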
# [15] = biological target: human Caspase 5 (CASP5), CASP5 (gene 838) (UniProt P51878); assay: NVS_ENZ_hCASP5: NovaScreen (NVS) Enzymatic Assay for human Caspase 5 (CASP5) (AID 2283137; active = hit-call score of the fitted dose curve at least 0.9, where 1 is the maximum)
# In short: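 Chemicals were first tested in duplicate at 25 uM against recombinant caspase 5 from E. coli. Activity was read by fluorescence intensity 2 hours after dosing. Those passing a preset inhibition threshold were retested in singleton concentration-response up to 50 uM.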
# [16] = biological target: human CYP19A1, CYP19A1 (gene 1588) (UniProt P11511); assay: NVS_ADME_hCYP19A1: NovaScreen (NVS) CYP450-related Enzyme Activity (ADME) Assay for human CYP19A1 (AID 2283098; active = hit-call score of the fitted dose curve at least 0.9, where 1 is the maximum;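 note: potency for inhibitors seen as loss of fluorescent enzyme signal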)
# In short: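 Fluorescence intensity read-out; activity taken as signal loss relative to acetonitrile vehicle. Extracted enzyme, specific substrate, no cells, 0.5 h exposure. Duplicate single-point screen at 10 uM, then concentration–response follow-up for actives.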
# [17] = biological target: Mitogen-activated protein kinase 3 (Homo sapiens) (UniProt P27361); assay: NVS_ENZ_hMAPK3: NovaScreen (NVS) Enzymatic Assay for human Mitogen-Activated Protein Kinase 3 (MAPK 3) (AID 2283177; active = hit-call score of the fitted dose curve at least 0.9, where 1 is the maximum)
# In short: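 Chemicals were first tested in duplicate at 25 uM, with hits re-run as concentration series (max 50 uM). Recombinant enzyme activity, measured 1 h post-dose in a cell-free format, was read by fluorescence/mobility shift relative to DMSO.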
# Sequence of human Ephrin type-A Receptor 1 (EphA1), EPHA1 (gene 2041) (P21709 whole entry, looked up): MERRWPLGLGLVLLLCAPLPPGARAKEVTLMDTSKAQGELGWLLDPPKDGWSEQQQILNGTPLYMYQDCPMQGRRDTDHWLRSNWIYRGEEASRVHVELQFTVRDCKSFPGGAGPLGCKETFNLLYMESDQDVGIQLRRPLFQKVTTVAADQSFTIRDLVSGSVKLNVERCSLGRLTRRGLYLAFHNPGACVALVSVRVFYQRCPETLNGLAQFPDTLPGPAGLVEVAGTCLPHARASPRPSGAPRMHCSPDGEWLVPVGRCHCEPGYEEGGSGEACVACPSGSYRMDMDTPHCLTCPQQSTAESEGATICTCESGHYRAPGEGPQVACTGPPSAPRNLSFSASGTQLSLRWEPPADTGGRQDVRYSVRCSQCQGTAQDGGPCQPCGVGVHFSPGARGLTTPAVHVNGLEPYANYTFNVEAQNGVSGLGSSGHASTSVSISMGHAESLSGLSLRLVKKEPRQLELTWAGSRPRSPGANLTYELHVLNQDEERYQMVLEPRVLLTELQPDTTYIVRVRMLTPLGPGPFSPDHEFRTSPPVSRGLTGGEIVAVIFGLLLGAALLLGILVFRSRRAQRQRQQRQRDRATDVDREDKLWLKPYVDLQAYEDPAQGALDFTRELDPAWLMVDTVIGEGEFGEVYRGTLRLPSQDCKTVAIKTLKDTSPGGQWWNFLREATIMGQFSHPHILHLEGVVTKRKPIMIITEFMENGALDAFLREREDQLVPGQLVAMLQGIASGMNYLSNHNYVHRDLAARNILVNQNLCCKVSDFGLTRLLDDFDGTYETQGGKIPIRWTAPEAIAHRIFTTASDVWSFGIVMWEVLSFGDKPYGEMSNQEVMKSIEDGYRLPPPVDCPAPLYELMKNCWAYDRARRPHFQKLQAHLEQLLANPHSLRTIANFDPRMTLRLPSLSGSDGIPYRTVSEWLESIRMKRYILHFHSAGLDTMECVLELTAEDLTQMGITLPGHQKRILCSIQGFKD
# Sequence of E-selectin (Homo sapiens) (P16581 whole entry, looked up): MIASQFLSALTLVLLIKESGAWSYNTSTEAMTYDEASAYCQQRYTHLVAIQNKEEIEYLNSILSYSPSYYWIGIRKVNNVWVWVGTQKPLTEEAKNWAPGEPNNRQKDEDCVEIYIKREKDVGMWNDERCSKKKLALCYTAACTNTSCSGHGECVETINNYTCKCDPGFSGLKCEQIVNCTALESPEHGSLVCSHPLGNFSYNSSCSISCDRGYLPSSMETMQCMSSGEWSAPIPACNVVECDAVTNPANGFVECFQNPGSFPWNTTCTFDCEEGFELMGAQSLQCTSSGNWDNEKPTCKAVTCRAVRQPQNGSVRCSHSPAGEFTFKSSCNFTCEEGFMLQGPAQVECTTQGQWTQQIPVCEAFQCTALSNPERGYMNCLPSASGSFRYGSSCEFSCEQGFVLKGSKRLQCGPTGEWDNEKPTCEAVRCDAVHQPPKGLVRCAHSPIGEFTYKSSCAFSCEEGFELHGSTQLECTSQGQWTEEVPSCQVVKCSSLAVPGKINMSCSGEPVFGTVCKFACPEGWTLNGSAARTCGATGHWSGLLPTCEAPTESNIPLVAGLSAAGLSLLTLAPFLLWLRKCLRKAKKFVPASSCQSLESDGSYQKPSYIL
# Sequence of human Matrix Metalloproteinase-9 (MMP9), MMP9 (gene 4318) (P14780 whole entry, looked up): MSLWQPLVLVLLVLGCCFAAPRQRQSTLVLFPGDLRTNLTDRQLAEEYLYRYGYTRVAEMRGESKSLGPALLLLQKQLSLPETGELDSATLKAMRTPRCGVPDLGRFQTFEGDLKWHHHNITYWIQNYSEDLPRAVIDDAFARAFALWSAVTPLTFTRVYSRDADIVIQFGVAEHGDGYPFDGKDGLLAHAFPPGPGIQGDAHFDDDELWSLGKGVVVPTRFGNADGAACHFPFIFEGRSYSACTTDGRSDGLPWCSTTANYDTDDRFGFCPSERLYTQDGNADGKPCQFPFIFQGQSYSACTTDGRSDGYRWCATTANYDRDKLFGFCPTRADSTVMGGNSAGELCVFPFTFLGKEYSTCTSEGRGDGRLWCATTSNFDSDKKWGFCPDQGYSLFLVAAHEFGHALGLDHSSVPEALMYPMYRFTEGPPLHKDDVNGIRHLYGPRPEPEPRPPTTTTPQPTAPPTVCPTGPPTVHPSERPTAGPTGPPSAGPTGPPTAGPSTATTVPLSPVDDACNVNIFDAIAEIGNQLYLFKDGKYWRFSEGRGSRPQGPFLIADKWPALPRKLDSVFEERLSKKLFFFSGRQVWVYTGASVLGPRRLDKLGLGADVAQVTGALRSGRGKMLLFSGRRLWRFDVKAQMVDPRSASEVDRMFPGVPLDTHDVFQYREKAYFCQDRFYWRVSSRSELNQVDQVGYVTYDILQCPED
# Sequence of human CYP2D6, CYP2D6 (gene 1565) (P10635 whole entry, looked up): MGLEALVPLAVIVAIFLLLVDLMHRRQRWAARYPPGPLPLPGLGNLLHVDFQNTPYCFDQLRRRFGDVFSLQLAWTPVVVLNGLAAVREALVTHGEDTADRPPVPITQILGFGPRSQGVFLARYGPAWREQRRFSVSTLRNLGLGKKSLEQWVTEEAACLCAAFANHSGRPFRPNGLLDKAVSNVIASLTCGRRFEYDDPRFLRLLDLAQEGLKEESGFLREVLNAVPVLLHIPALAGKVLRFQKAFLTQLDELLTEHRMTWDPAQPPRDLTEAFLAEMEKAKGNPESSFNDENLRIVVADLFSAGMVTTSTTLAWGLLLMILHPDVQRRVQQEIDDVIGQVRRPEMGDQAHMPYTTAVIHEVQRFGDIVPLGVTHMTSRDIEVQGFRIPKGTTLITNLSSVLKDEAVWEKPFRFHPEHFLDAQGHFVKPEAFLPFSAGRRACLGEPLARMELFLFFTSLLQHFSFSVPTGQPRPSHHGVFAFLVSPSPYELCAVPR
# Sequence of human Caspase 5 (CASP5), CASP5 (gene 838) (P51878 whole entry, looked up): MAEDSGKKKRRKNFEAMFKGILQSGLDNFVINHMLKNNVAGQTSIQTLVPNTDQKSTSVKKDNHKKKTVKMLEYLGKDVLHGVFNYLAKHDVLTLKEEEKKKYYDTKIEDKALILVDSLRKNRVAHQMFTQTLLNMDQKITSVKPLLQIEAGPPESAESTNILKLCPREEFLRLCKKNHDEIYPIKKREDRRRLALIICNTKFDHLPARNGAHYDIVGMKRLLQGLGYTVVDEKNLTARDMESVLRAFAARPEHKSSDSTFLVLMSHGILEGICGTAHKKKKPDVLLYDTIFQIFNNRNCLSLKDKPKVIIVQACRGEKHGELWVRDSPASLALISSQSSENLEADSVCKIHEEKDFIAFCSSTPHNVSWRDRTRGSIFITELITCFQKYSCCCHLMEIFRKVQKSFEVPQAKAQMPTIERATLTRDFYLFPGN
# Sequence of human Dual Specificity Protein Phosphatase 3 (DUSP3), DUSP3 (gene 1845) (P51452 whole entry, looked up): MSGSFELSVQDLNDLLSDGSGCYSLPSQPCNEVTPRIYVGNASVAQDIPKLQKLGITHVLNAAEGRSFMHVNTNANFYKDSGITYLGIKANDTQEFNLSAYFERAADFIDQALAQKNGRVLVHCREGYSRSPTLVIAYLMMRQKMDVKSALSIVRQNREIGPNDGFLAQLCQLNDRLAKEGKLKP
# Sequence of human CYP1A1, CYP1A1 (gene 1543) (P04798 whole entry, looked up): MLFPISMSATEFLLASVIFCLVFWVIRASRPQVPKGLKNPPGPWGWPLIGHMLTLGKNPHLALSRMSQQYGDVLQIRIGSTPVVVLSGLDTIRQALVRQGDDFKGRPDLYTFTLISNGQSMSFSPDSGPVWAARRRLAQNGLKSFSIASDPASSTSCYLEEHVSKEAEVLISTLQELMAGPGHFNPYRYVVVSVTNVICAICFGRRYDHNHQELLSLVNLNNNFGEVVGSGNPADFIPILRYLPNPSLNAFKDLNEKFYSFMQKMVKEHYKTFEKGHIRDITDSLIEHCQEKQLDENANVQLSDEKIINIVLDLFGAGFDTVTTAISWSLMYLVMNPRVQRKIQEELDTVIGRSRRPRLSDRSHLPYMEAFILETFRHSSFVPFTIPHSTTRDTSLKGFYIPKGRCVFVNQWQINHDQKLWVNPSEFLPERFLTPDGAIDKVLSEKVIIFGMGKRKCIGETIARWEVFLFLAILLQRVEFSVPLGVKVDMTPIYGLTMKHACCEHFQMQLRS
# Sequence of rat CYP2C13, Cyp2c13 (gene 171521) (P20814 whole entry, looked up): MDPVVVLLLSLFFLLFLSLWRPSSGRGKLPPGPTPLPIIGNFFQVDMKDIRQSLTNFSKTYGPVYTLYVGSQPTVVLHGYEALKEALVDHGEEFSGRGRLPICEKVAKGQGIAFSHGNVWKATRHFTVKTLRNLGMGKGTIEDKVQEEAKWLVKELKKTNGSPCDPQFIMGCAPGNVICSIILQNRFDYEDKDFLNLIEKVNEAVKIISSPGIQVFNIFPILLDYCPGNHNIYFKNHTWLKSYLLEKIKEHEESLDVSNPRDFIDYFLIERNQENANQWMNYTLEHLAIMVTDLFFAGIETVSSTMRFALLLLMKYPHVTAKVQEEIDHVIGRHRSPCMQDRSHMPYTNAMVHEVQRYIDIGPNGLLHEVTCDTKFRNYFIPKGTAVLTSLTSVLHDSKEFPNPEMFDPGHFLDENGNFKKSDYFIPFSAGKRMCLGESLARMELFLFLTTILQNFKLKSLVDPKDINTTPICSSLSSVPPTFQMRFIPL
# Sequence of rat CYP2A1, Cyp2a1 (gene 24894) (P11711 whole entry, looked up): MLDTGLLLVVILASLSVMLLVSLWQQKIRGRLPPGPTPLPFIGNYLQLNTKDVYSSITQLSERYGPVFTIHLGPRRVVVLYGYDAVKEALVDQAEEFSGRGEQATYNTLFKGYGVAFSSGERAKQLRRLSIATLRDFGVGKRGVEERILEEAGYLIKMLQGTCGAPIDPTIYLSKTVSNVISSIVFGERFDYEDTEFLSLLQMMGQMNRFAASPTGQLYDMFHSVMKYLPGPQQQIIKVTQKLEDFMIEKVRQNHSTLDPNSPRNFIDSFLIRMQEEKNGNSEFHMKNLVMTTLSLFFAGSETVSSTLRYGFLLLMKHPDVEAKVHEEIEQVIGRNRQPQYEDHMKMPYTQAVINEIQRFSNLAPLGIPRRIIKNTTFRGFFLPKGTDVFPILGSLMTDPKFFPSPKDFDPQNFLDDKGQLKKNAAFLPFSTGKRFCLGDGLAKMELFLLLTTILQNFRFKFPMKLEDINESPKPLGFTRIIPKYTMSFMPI
structure (smiles),measurement,setting,value
O=C=Nc1cccc2c(N=C=O)cccc12,outcome,[1],inactive
same,outcome,[2],inactive
same,outcome,[3],inactive
same,outcome,[4],inactive
same,outcome,[5],inactive
same,outcome,[6],inactive
Brc1nc2ccccc2s1,outcome,[1],inactive
same,outcome,[2],inactive
same,outcome,[3],inactive
same,outcome,[4],inactive
same,outcome,[5],inactive
same,outcome,[6],inactive
same,outcome,[7],inactive
O=C(O)CCC(F)(F)C(F)(F)C(F)(F)C(F)(F)C(F)(F)C(F)(F)C(F)(F)F,outcome,[1],inactive
same,outcome,[2],inactive
same,outcome,[3],inactive
same,outcome,[4],inactive
same,outcome,[5],inactive
same,outcome,[6],inactive
Cc1ccc(O)c(-n2nc3ccccc3n2)c1,outcome,[1],inactive
same,outcome,[2],inactive
same,outcome,[3],inactive
same,outcome,[4],inactive
same,outcome,[5],inactive
same,outcome,[6],inactive
same,AC50,[8],9.4 µM (active)
Cc1cnccn1,outcome,[1],inactive
same,outcome,[2],inactive
same,outcome,[3],inactive
same,outcome,[4],inactive
same,outcome,[5],inactive
same,outcome,[6],inactive
OCCCCC(F)(F)C(F)(F)C(F)(F)C(F)(F)F,outcome,[1],inactive
same,outcome,[2],inactive
same,outcome,[3],inactive
same,outcome,[4],inactive
same,outcome,[5],inactive
same,outcome,[6],inactive
C[C@]12CC[C@H]3C(=CCc4cc(O)ccc43)[C@@H]1CCC2=O,outcome,[1],inactive
same,outcome,[2],inactive
same,outcome,[3],inactive
same,outcome,[4],inactive
same,outcome,[5],inactive
same,outcome,[6],inactive
same,outcome,[9],inactive
same,AC50,[10],1.95 µM (active)
C=CC(=O)OCC(F)(F)C(F)(F)C(F)(F)COC(=O)C=C,AC50,[1],8.53 µM (active) and 9.25 µM (active)
same,AC50,[2],19.3 µM (active) and 18.6 µM (active)
same,AC50,[3],14.2 µM (active) and 12.8 µM (active)
same,AC50,[4],14.2 µM (active) and 5.57 µM (active)
same,AC50,[5],6.99 µM (active) and 5.35 µM (active)
same,AC50,[6],43.7 µM (active) and 45.6 µM (active)
CCN(CC)c1ccc(C=O)c(O)c1,outcome,[1],inactive
same,outcome,[2],inactive
same,outcome,[3],inactive
same,outcome,[4],inactive
same,outcome,[5],inactive
same,outcome,[6],inactive
CCN=C1C=CC(=C(c2ccc(N(CC)CC)cc2)c2ccc(N(CC)CC)cc2)c2ccccc21,AC50,[1],1.45 µM (active) and 1.11 µM (active)
same,AC50,[2],1.82 µM (active) and 1.55 µM (active)
same,AC50,[3],2.52 µM (active) and 2.57 µM (active)
same,AC50,[4],1.47 µM (active) and 1.15 µM (active)
same,AC50,[5],419 nM (active) and 401 nM (active)
same,AC50,[6],1.78 µM (active) and 2.37 µM (active)
CCCCCCCCn1sc(Cl)c(Cl)c1=O,outcome,[11],inactive
same,AC50,[10],8.26 µM (active)
same,outcome,[12],inactive
same,outcome,[13],inactive
CC(C)CCCC(C)CCO (configuration not stated),AC50,[1],20 µM (active)
same,outcome,[2],inactive
same,AC50,[3],30.6 µM (active)
same,outcome,[4],inactive
same,AC50,[5],20 µM (active)
same,outcome,[6],inactive
same,AC50,[8],6.27 µM (active)
CC(=O)CCC(C)C,outcome,[8],inactive
O=C(c1ccccc1)c1ccc(O)cc1O,outcome,[1],inactive
same,outcome,[2],inactive
same,outcome,[3],inactive
same,outcome,[4],inactive
same,outcome,[5],inactive
same,outcome,[6],inactive
same,AC50,[9],5 µM (active)
same,AC50,[14],16.5 µM (active)
same,outcome,[7],inactive
same,AC50,[8],13.7 µM (active)
O=C1C=CC(=O)N1c1ccc(Cc2ccc(N3C(=O)C=CC3=O)cc2)cc1,AC50,[1],6.88 µM (active)
same,AC50,[2],13 µM (active)
same,AC50,[3],7.25 µM (active)
same,AC50,[4],4.35 µM (active)
same,AC50,[5],3.92 µM (active)
same,AC50,[6],20 µM (active)
same,AC50,[15],4.26 µM (active)
same,outcome,[7],inactive
same,AC50,[8],2.59 µM (active)
CC1=CC2C3C=CC(C3)C2C1C (configuration not stated),outcome,[1],inactive
same,outcome,[2],inactive
same,outcome,[3],inactive
same,outcome,[4],inactive
same,outcome,[5],inactive
same,outcome,[6],inactive
same,AC50,[9],2.84 µM (active)
same,AC50,[15],13.1 µM (active)
Cc1cc(C)c(O)c(C(C)(C)C)c1,AC50,[1],28.8 µM (active)
same,outcome,[2],inactive
same,AC50,[3],31.7 µM (active)
same,outcome,[4],inactive
same,AC50,[5],31.2 µM (active)
same,AC50,[6],35.1 µM (active)
CCc1cc(Cc2cc(CC)c(N)c(CC)c2)cc(CC)c1N,AC50,[16],1.7 µM (active)
CCCCCCCCCCCCCC[P+](CCCC)(CCCC)CCCC,AC50,[17],20.2 µM (active)
same,AC50,[8],2.12 µM (active)
